Test results published in the supplement of paper PMC3334620.
The full ranking holds about 33,000 sequences; the median of “E-score (-0.5 to 0.5)” is about -0.016, and the highest 2% start at about 0.32. This is one part of a sample in which the highest values are shown more often than they occur.

Target: T1, Stp1 (UniProt B3LFK1)
T1 sequence: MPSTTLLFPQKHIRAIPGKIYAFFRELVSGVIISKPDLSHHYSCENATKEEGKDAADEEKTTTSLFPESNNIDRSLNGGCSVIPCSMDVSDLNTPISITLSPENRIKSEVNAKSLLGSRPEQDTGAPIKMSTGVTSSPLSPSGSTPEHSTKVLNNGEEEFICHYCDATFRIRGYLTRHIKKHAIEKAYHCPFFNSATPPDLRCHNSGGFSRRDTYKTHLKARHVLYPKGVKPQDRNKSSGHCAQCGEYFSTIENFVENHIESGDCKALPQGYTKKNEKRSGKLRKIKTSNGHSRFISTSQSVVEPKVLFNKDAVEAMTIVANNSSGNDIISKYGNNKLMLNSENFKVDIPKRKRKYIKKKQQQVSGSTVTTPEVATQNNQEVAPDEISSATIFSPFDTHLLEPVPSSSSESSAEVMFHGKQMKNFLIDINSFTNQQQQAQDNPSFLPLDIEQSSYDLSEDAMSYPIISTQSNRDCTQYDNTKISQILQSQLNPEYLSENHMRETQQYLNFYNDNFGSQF
Assay: PBM E-score (8-mer binding enrichment) (E-score (-0.5 to 0.5)); higher = stronger / more preferred TF binding
Settings: protein concentration: 200 nM; construct: GST-full length
Summary of the method: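 Universal all-10-mer Agilent arrays, fresh or stripped once, were converted to double-stranded form by primer extension. GST-tagged yeast transcription factors from PURExpress in vitro transcription/translation, full-length or DNA-binding domain only, were applied at about 100-200 nM and detected with fluorescent anti-GST. After masliner normalisation, the Universal PBM Analysis Suite scored each ungapped eight-base word together with its reverse complement by E-score.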

Sequence	PBM E-score
AACTGCCC	-0.192
AACACTCT	0.00778
CTGCATTC	-0.111
ATCGCGCA	-0.0273
GACGTGCC	0.238
GGCGCGGA	0.337
CCACACGG	0.385
CCGCCGGA	0.0267
CACCTCCG	-0.0858
CACCGTCG	-0.114
CCGAACGG	0.334
AAAAGAAC	0.0475
GGTGGTGA	-0.125
AGTTGACC	-0.0773
GGGCAGCA	-0.122
AATTACTC	0.144
CTCGGCTC	0.029
CAAGTAAC	0.0497
GTACGGCA	0.48
AGCGGAAA	0.0606
AAGGCCGC	0.314
ACTTAGGC	-0.0486
CGCGGCCC	0.349
ATGTTTCG	0.147
TCCCGCGA	-0.312

Sequence	PBM E-score
CCCCCTGC	-0.346
ACCGCATA	0.0344
ACTGGACG	-0.112
CCCCCGCG	-0.0598
GTGAAGTA	-0.0855
CCACTGGA	-0.241
CCCGCAGC	-0.123
CTGGAGTC	-0.362
GGGGCCCC	-0.2
TCCCAGGA	-0.255
ACCAAGGT	0.0467
GAAGTGTC	-0.0596
TCCGCGGA	0.0517
AATTTGGG	-0.0818
CCACGGCG	0.478
CGGGCACA	-0.106
ACGCCGGG	-0.0857
AACGCGGG	0.184
CCGCGTGA	0.313
GGGCACAC	-0.098
AAAACGCG	0.251
AGCACGGC	0.451
GATACGGA	0.285
AGCGAACT	0.00922
GGAGGCAC	0.148

Sequence	PBM E-score
CATTATGG	-0.177
CTTATTGC	0.0179
ACGGCTCC	0.449
CGCCGCTA	0.299
TGCACAAA	0.0921
GAAGCCGC	0.393
GTTCTGTA	0.0215
CCGTTAGC	0.0331
GGATGTGA	-0.084
CCCTAAAC	-0.193
AACGGCTA	0.372
AAAAGGCA	0.359
GCCCTAGA	-0.0515
AGGCTCTC	-0.137
CTGCCGCC	0.226
GTGCCGGA	0.175
AGGCATCA	0.215
ACGCGCCC	0.289
GCCATACC	-0.0417
GTGAGGCA	0.367
ACGCTAAG	0.00258
ATTCCGCA	0.0903
CGCCGCAA	0.421
CCGGCGTA	0.0906
GGGGCGTA	-0.174

Sequence	PBM E-score
CCATATGG	0.0408
GTAAGAGA	-0.0111
ACGGCTAA	0.377
ACGGCTCA	0.403
AGGTGCGG	0.189
CCACGGCA	0.46
ACGGCAGC	0.406
CAAACTTG	-0.0331
GCCGCGGA	0.343
GCGGCTCA	0.461
GCAACTAA	0.263
CGCCGCGA	0.379
GGGCAAAA	0.142
CAGGCCAG	-0.0909
CCAGCCGC	0.125
AAGTGCCC	0.079
ACCCGTAC	0.0646
CGTGCCGA	0.352
AGCGCGAA	0.0676
GTACACGA	0.136
CGGCTTGC	0.37
CCGAACGA	-0.0055
AACCGCAC	0.0401
CGGCGCCA	0.463
TAGGGCGA	0.178

Sequence	PBM E-score
CACCGCGA	-0.0402
ATTGCGCC	0.308
AACGGCAG	0.384
CACGCTAC	-0.0658
CAGCCGCC	0.0812
GTCTCTAA	-0.0881
CATGTAGG	-0.00116
CCCGCCGC	0.332
GAGCCGCC	0.319
AACTATCG	-0.203
ATATGGGC	-0.0537
GAAGCCGA	-0.0348
ACGGCAAT	0.45
TGAGATCA	0.0358
ACCGCGGA	-0.0118
CACGGCCA	0.34
CCCCGCAG	-0.0786
AAAGGCAA	0.263
CATATCTC	-0.0779
AAAGCCAC	0.123
CGCATTAA	0.144
CGGCGCAC	0.409
TCCCCAAA	-0.0405
CACCTCAA	0.0958
AGTGCCAC	0.242

Sequence	PBM E-score
AACGGGCG	0.154
AAAGGGGG	-0.423
ACCGCGAT	0.0376
CCCGCGGG	0.104
ACCACTTC	-0.242
CACTGCCC	-0.071
TGGCAAAA	0.292
ATTGATTG	0.178
AAGCAGGA	-0.113
ACTAAGGA	-0.105
TGCCGCCA	0.229
CAAGCCGC	0.299
ATGTGCCA	0.137
ACCGCCGA	0.0744
AGATAGAG	-0.0214
AGCGCGGC	0.402
GGGCACCA	0.056
CACGCCGC	0.417
AATCGATG	0.174
ACGGCAAG	0.369
ATTTCGCA	0.111
CCTGCGAC	-0.287
CCGCCGCA	0.402
GATGCCGA	0.29
CATCGCCG	0.375

Sequence	PBM E-score
TAAGGCGA	0.315
TGAGGCAA	0.234
CACTGCCG	0.336
CCGGCAGG	-0.17
AATAGACC	-0.159
GCCGTTCA	0.441
GCACTCGA	-0.0637
CACAATGC	0.00061
GGAAAAAA	0.149
CCGTTCCG	0.318
AATGTCCT	-0.246
AAGTCCCG	-0.145
GAAGGCGA	0.129
CAGCTCTC	-0.325
AGAGCTAT	-0.179
ACGCCTAC	-0.0656
AAGACGAA	0.0123
AGTGTGGC	0.068
CGAGCCGC	0.385
ACATACGG	0.261
CCCGGGCC	-0.151
AGGCGGGA	-0.183
CGACTGCG	-0.098
AGAGTATG	-0.303
GATTTAAC	0.148

Sequence	PBM E-score
GGCGGCAA	0.286
ACAAACGA	0.129
GAAGAGGA	-0.286
CAGGCACG	0.174
ATGCCGCA	0.468
AGGGCACA	0.334
GGCGGAAC	0.125
CAATACGA	0.143
CCAGGTGC	-0.187
AAGACGGG	0.0493
CGCGCGAG	0.239
CGATTCCG	-0.0394
CTAGGTCC	-0.102
AGGGCATA	0.128
CCCCGCAC	-0.00823
ATAAAGGA	-0.201
GCTGCCAC	0.0537
AGGCATAC	0.0863
CGCAGTTA	0.0737
ATCTGCTC	-0.272
CGGAAACA	-0.0866
CTGCGCGC	0.269
AAGCCGAG	-0.0198
AGGGCTCA	-0.101
AAAGCCTC	0.204

Sequence	PBM E-score
CGCCGTTA	0.381
AACCGTAC	-0.0138
GCCGCCGC	0.424
ACATGCCT	0.066
CATCACTC	-0.0239
CACCCACC	-0.192
CTCGCCTC	0.00469
CAAGGCGC	0.4
ATAGCCGC	0.298
CATTGCGC	0.0607
CGACTACC	-0.22
CACCGTTA	0.0959
AGCGCGGG	0.098
AAGACGGC	0.318
ATCAGGTC	-0.114
GACGGGAC	-0.203
CTAAGAGC	-0.0921
ATTGAGGC	0.146
GTTTATTA	0.0702
CAGTCAAC	-0.139
ATCTAGCG	-0.0611
AGGCATCG	0.348
ACACGGGC	0.0838
CCGGCGCC	0.367
GGCGCGTA	0.186

Sequence	PBM E-score
CGGCATTC	0.441
CCCGTGCA	0.0223
CAATACGG	0.32
CGCGTGCA	0.0968
CCGTGCGA	0.415
AACCGCCA	-0.153
ACGGGGGC	-0.325
ATCTTAAA	-0.0445
ATATGCCC	-0.155
CAACCAGA	0.0587
CAAGGCAC	0.356
ACCCGTGC	0.237
CGAGGCAG	0.12
CTCGCCGC	0.353
CAAGGTTC	-0.124
AGTTGAGG	-0.0375
ATGCCGGG	-0.0642
AGGGAGTG	-0.0747
AGACGGGG	-0.154
CTAAGTAG	0.0172
CCCGGCAG	-0.227
AACACGGC	0.449
GACACGGA	0.315
ATAAATGG	0.0779
CTCGGTTA	-0.119

Sequence	PBM E-score
AACGGCCA	0.214
CGGCTCAG	0.379
CGGGCACC	0.237
GCCGTGTA	0.473
AGCGGCTC	0.388
AGGGCGTC	0.131
CGCGCTGA	-0.0138
ACGGGTTG	-0.0319
GAACGGCC	0.233
CAGAACGA	0.00724
AAGGCATC	0.292
GCAACGGA	0.228
CTATCGCC	0.0882
AGGCCTTC	-0.188
GGCGGCTA	0.207
ACGCCGCA	0.476
GTTTCTCA	-0.115
ATTCTCAA	0.152
ACCTCCCG	-0.269
CCCACGGG	-0.166
AGCACGGA	0.114
ATCTATTG	0.0947
GCCGTCGC	0.351
CGCGCCGA	0.362
GCCGCACA	0.452

Sequence	PBM E-score
ACCTTACC	0.0147
CGGCTCTC	0.334
ACTCGATC	-0.0856
GCACGAAC	0.101
GGCCGCAA	0.131
AGATCAGG	-0.173
AGGCACTC	0.139
GCAGCGGA	-0.0607
AAGTCCGT	-0.0471
AGGCGATA	0.0637
GCGGCTTA	0.234
CCCGCAAC	0.097
ACCGCACC	0.0883
CACATCGC	-0.115
CATACGGC	0.472
CCCGTTCA	-0.132
CGCCGCCA	0.154
GGAAGGAA	-0.0797
GCAGAAAC	0.234
AGCGCCCC	0.0659
GCTCAGCC	-0.123
ATCGGCGC	0.342
AAGCGCCT	0.272
AAGGCAAA	0.247
CCCCTAAA	-0.228

Sequence	PBM E-score
CTTTCTCC	-0.244
CGTCACGA	0.0354
CCTCGGCA	0.282
CCCGTGCC	0.33
ACTTTTGG	-0.0182
CCTACGGA	-0.13
ATACGGGA	0.125
TGCCTCAA	-0.019
AAAGGCTG	-0.102
CGCGCGCA	0.272
CTAGTGCC	0.301
ATAGCGCG	0.136
AACCAAAG	0.0816
AAGGCAGA	-0.164
GGCAAAAC	0.254
ACGCGTCT	-0.112
GCCGTCGA	0.278
GAAGTATA	0.169
CCGTGGGA	0.047
AGCCGCGC	0.424
CTGCCAGC	-0.204
CTCGCGGC	0.334
GGCACGGA	0.376
ACAGAGAA	-0.0516
GGCTGAAA	0.103

Sequence	PBM E-score
CAGCGCGC	-0.00184
ATTGAGGA	-0.0544
ACACACTG	-0.0947
CAAGCGGA	-0.0234
CAGAGCTG	-0.147
AAGGCAAG	0.0628
ACGAGCCG	0.336
ACAAAAGT	0.0775
CTGCGGTA	0.0752
ATCGCTGA	-0.0887
ATGATCAT	0.17
TGACCGCA	0.025
AGACTCAG	-0.133
ACCGTCGC	0.0157
AGGCGGTA	-0.0932
ATAGCAGC	-0.187
GCGGCAAA	0.383
TCGCCTCA	0.281
GAGACGAC	-0.104
AATGGCGC	0.253
CAGCGCGG	0.211
